Test results reported in PubChem BioAssay AID493084 (National Center for Advancing Translational Sciences (NCATS), 2011).
The campaign covered roughly 360,000 compounds. About 650 (0.18%) were called active. The sample holds actives, similar compounds and a random draw of the others, so the mix is not that of the screen. Unmarked numbers belong to inactive results. No stated cut-off is given here; in the data, active means activation above about 30%; inactive means the rest.
Further: 0% is about no effect.

What follows are compounds tested against Thyrotropin-releasing hormone receptor (Homo sapiens) (UniProt P34981) (assay: qHTS for Small Molecule Agonists and Allosteric Enhancers of Human TRH Receptor: Primary Screen for Agonists.). Conditions: TRHR cells, calcium flux fluo-8, FDSS agonist mode; at 2 µM; hits give high values.
Thyrotropin-releasing hormone receptor (Homo sapiens), sequence (P34981 whole entry, looked up): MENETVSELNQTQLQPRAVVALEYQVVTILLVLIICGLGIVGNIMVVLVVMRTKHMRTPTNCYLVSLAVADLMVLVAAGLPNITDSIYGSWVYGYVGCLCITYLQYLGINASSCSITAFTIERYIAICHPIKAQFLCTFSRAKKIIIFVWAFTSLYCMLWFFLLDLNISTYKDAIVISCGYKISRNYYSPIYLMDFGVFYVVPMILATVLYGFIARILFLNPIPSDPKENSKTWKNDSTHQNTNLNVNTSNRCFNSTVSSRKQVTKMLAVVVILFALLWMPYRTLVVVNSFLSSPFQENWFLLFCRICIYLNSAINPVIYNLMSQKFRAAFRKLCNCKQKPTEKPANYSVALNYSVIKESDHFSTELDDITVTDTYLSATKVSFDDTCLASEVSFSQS
Excerpt: NIH Chemical Genomics Center [NCGC] NIH Molecular Libraries Probe Centers Network [MLPCN] MLPCN Grant: MH089816-01 Assay Submitter (PI): Marvin Gershengorn This project aims to identify small drug-like molecules that activate (agonists) the thyrotropin releasing hormone (TRH) receptor (TRHR) or enhance its TRH-stimulated activity (allosteric enhancers). TRHR, a drug-accessible cell surface receptor expressed in specific brain regions, and its ligand TRH have been implicated in several central nervous system disorders, including depression and anxiety. Small molecule TRHR agonists or allosteric enhancers that are metabolically stable and able to cross the blood-brain barrier might serve as probes to elucidate the roles of brain TRH receptors in animal models, and might be valuable as lead compounds for the development of drugs to treat patients with central nervous system disorders. Upon TRHR-Gq activation in TRHR cells, intracellular calcium is released from stores in the endoplasmic reticulum. […] This primary screen measures compound-induced activation of calcium release.
For the HTS assay freshly prepared cells are plated at a density of 2000/well in 3 ul of complete DMEM medium containing 10% serum in 1536-well plates and cultured over night at 37 C in a humidified incubator with 5% CO2. The next day, 2 ul of a no wash calcium dye (ABD Bioquest) was added to the cells and plates were incubated at room temperature for 1 hour. For the assay, assay plates were loaded into the FDSS kinetic plate reader. A 10 cycle (1 second/cycle) baseline measurement is taken and then the FDSS online 1536 pintool delivers 23 nl of compound library (as well as TRH controls) to the plate. The plate is measured for kinetically at 1 cycle/sec for 180 seconds and is considered to be the agonist portion of the assay (eg, compounds which activate a positive calcium response during this portion are flagged as potential agonists). Following the 180 second read, 1 ul of either an EC20 (positive modulation assay) is delivered by an onboard pipette head. Measurements are taken kinetically for an additional 180 seconds. TRHR FDSS Screening Protocol 1. Reagent, 3 uL 2000 cells/well 1536 TC treated Black plate in media containing 10% FCS 2. Time, 18 hours, 33.5C 5% CO2 (cells grown at 37C) 3. Reagent, 2 uL ABD fluo-8 Ca dye 4. Time, 30 min-1.5hrs hours, Room temp (6 plates/batch) 5. Detector, EX 480/EM 530C, FDSS 10 cycles baseline (1sec/cycle) 6. Compound, 23 nL of stock solution from library 7. Detector, EX 480/EM 530C, FDSS […] (1sec/cycle) Agonist mode 8. Compound, 1 ul EC20 of TRH made up in HEPES HBSS, 10 nM final 9. Detector, EX 480/EM 530C, FDSS 100 cycles (1sec/cycle) Potentiator mode
In the case of `CCc1nnc(NC(=O)[C@@H](NC(=O)c2cccc(C)c2)C(C)C)s1`, the activation was 47.4% (active).
Compound `COc1ccc(C2C(=O)N(C3CCCCC3)CC(=O)N2Cc2ccccc2Cl)cc1OC` (centres undefined) has an activation of -1.14%.
`Cc1noc(/C=C/N(C)C)c1S(=O)(=O)N1CCCC(C(=O)Nc2cccc(F)c2)C1` (centres undefined) gave an activation of -0.115%.
`Cc1nc2ccn(Cc3cccnc3)c(=O)c2cc1C(=O)N1CCN(c2ccccc2F)CC1` was tested, and the activation was -0.337%.
`CC(=O)Nc1c(C)nn(-c2ccccc2)c1N1CCC(C(=O)Nc2cc(Cl)ccc2C)CC1` was tested, and the activation was -0.0803%.
Work on `Cc1ccccc1C(=O)Nc1sc2c(c1C(=O)N1CCC(C)CC1)CCCC2` yielded an activation of -0.34%.
`COc1cccc(C(=O)NC2CCN(C#N)CC2)c1` was tested, and the activation was 0.979%.
`COc1cccc(-c2nnc3n(CCc4ccccc4)c(=O)c4ccccc4n23)c1O` gave an activation of 0.407%.
In the case of `Cn1c(=O)c2c(nc(SCC(=O)Nc3ccc(F)cc3)n2Cc2ccccc2)n(C)c1=O`, the activation was -1.27%.
`Cc1ccccc1NC(=O)CN1C(=O)C(C)(C)c2ccccc21` showed an activation of 0.364%.
`CCOC(=O)C1CCN(C(c2ccc(F)cc2)c2sc3nc(-c4ccco4)nn3c2O)CC1` (centres undefined) showed an activation of 0.0847%.
With `Cc1nn(C)cc1N1C(=O)c2cccc3c(N)ccc(c23)C1=O` the activation was 172% (active).
For `CCCCOc1ccc(CNC(=O)c2ccc3c(c2)N(C)C(=O)C2CCCCN32)cc1` (centres undefined), the activation was -0.251%.
Compound `O=C(NCCCCc1ccccc1)C1CC(c2ccc([N+](=O)[O-])cc2)=NO1` (centres undefined) has an activation of -1.16%.
Work on `COc1cccc(C(=O)Nc2ccc(-c3cc(C(F)(F)F)nn3-c3ccccc3)cc2)c1` yielded an activation of 1.81%.
With `CCOc1ccccc1N(CC)C(=O)c1cc2ccc3cccnc3c2[nH]1` the activation was 2.85%.
`Cc1ccc(S(=O)(=O)N2CCc3cc(C(=O)Nc4ccc(Cl)cc4C)ccc32)cc1` gave an activation of 0.483%.
`O=S(=O)(c1ccc(Br)cc1)c1nnn2c1nc(NC1CCCCCC1)c1sccc12` gave an activation of -0.704%.
With `O=C(Cc1ccc(Cl)cc1)NCC(c1cccs1)S(=O)(=O)c1ccc(Cl)cc1` (centres undefined) the activation was -0.0259%.
`CN(Cc1ccccc1)C(=O)c1cn(C)c2ccc(S(=O)(=O)N3CCCCC3)cc2c1=O` was tested, and the activation was 0.115%.
For `Cc1ccc(C2C3=C(Nc4[nH]n(-c5ccccc5)c(=O)c42)c2ccccc2C3=O)cc1` (centres undefined), the activation was -0.291%.
`COC1=C/C(=C/c2c(N)n3nc(CC(=O)N4CCOCC4)sc3nc2=O)C=CC1=O` showed an activation of 15.5%.
For `Cc1ccccc1C(=O)NCc1nc(-c2ccc(Cl)cc2)no1`, the activation was -0.152%.
`Nc1ccc2nc3c(=O)[nH]c(=S)[nH]c3nc2c1` was tested, and the activation was 35.9% (active).
For `CCN(CC)c1ccc2cc(C(N)=O)/c(=N\NC(=O)c3ccncc3)oc2c1`, the activation was 81.7% (active).
For `COc1ccc(CNC(=O)CCc2c(C)nn(-c3ccc(N4CCCC4)nn3)c2C)cc1`, the activation was 0.0444%.
In the case of `COc1cccc(N2CCN(S(=O)(=O)c3ccc4c(c3)CCCN4C(C)=O)CC2)c1`, the activation was -0.749%.
With `Cc1nn(C(C)C(=O)NCCc2ccccc2)c(=O)c2c1sc1ccccc12` (centres undefined) the activation was -0.291%.
Compound `CCc1ccccc1NC(=S)Nc1cc(OC)c(NC(=O)C(C)C)cc1OC` has an activation of 0.112%.
With `CCOc1ccc(CNC(=O)Cn2cc3c(n2)-c2c(oc(C(=O)N4CCCC4)c2C)CC3)cc1` the activation was -0.1%.
With `COc1ccc(CNC(=O)c2cc3c(-c4ccccc4F)nn(C)c3s2)c(OC)c1` the activation was -0.894%.
In the case of `CCOC(=O)C1CCCN(S(=O)(=O)c2cc(-c3cc(C)no3)ccc2OC)C1` (centres undefined), the activation was -0.0318%.
`Cc1ccc(C2c3[nH]c4ccccc4c3CCN2C(=O)c2cccc(C)c2)cc1` (centres undefined) gave an activation of 0.132%.
With `CCOC(=O)c1[nH]c2ccc(C)cc2c1N=C(C)N(C)C` the activation was 32.1% (active).
`CC1(C(=O)NCCc2c[nH]c3ccccc23)C=CC2(CCCCC2)N1C(=O)c1ccccc1` (centres undefined) showed an activation of 0.212%.
`Cc1ccc(C)c(N2CCN(C(=O)Cc3c(C(=O)O)c(C)cn3C)CC2)c1` showed an activation of -0.0012%.
`Cc1c(Cl)cccc1NC(=O)N1CCN(C(=O)c2nsc3ccccc23)CC1` was tested, and the activation was -1.09%.
`CCN(CC)CCNC(=O)Cn1ncc2c3ccccc3n(Cc3ccccc3C)c2c1=O` gave an activation of 1.76%.
With `O=C(/C=C(O)/C=C/c1ccc(O)cc1)/C=C/c1ccc(O)cc1` the activation was 150% (active).
`C/C(=N\NC(N)=S)c1ccncc1` gave an activation of 0.334%.
`CCCN(CCC)c1nc2c(C)cccn2c(=O)c1/C=C1/SC(=S)N(Cc2ccco2)C1=O` gave an activation of 12%.
`CCN1/C(=C\c2ccc3ccccc3[n+]2CC)Sc2cc(C)ccc21` was tested, and the activation was 34.6% (active).
With `Cc1cccc(CC(=O)N2CC(=O)Nc3ccc(F)cc3C2c2ccccc2)c1` (centres undefined) the activation was -0.138%.
For `CCOc1cc(-c2nnc(SCC(=O)NC3CCCC3)nc2-c2ccc(OC)c(OCC)c2)ccc1OC`, the activation was 0.306%.
`CCOC(=O)c1c(C)oc2nc(C)nc(N3CCN(c4ccc(OC)cc4)CC3)c12` showed an activation of -1%.
In the case of `Cc1cc(S(=O)(=O)c2cc3ccc(O)c(C)c3oc2=O)ccc1F`, the activation was 44.2% (active).
For `CCOc1ccc2nc(N3CCC(C(=O)Nc4cc(C)ccc4C)CC3)sc2c1`, the activation was -0.106%.
`O=C(CC(NCc1cccnc1)C(=O)O)Nc1ccc(O)cc1` (centres undefined) was tested, and the activation was 0.363%.
`Cc1c(C)n(Cc2ccc(Cl)cc2)c2ccc(C(=O)NCCc3ccc(S(N)(=O)=O)cc3)cc12` showed an activation of 0.277%.
Compound `Cc1cccc(C(C)C)c1NC(=O)C(NS(=O)(=O)c1cccc2nsnc12)c1ccccc1` (centres undefined) has an activation of -0.333%.
`Cn1c(=O)[nH]c(=O)c2c1[nH]c(=S)n2Cc1ccccc1` gave an activation of 0.0169%.
`N#CN1CCC(NS(=O)(=O)c2cccc(F)c2)C1` (centres undefined) gave an activation of 0.751%.
`Cc1ccc(CNC(=O)CCNS(=O)(=O)c2ccc3c(c2)oc(=O)n3C)cc1` gave an activation of -0.309%.
In the case of `C=CCSc1nnc(N2C(=O)C(O)=C(C(=O)c3ccco3)C2c2ccc(F)cc2)s1` (centres undefined), the activation was 48.4% (active).
